This passage reports inhibition results from ChEMBL document CHEMBL1961873, “Compounds: GSK PKIS; Assays: Nanosyn kinase panel” (2012).

For assay [1], the target named is Dual specificity protein kinase CLK3 (Homo sapiens) (UniProt P49761). The following applies: at 1 µM.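 Note: each value is the mean inhibition of CLK3.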
Assay [2] concerns the target Dual specificity tyrosine-phosphorylation-regulated kinase 1A (Homo sapiens) (UniProt Q13627). The following applies: at 0.1 µM.
Assay [3] has the same target. The following applies: at 1 µM.
In assay [4] the target is Dual specificity tyrosine-phosphorylation-regulated kinase 1B (Homo sapiens) (UniProt Q9Y463). The following applies: at 0.1 µM.
Assay [5] has the same target. The following applies: at 1 µM.
The target of assay [6] is T1, Dual specificity tyrosine-phosphorylation-regulated kinase 2 (Homo sapiens) (UniProt Q92630).
T1 sequence (whole entry): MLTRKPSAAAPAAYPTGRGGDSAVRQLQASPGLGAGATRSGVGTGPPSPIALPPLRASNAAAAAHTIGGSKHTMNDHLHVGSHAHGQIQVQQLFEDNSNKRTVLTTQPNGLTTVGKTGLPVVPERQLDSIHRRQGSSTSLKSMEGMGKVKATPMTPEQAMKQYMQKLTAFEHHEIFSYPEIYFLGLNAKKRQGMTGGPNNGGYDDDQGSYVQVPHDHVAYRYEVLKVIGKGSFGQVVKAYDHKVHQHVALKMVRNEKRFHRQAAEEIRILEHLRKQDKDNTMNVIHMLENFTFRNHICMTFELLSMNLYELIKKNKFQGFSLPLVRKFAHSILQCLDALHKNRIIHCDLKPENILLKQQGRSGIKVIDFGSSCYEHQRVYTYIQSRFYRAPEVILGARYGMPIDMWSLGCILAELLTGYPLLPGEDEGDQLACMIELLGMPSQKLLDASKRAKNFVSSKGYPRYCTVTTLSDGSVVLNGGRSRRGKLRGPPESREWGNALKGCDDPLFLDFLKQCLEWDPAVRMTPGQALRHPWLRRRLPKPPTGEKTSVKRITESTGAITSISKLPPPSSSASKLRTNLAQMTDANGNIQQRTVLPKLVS
The following applies: at 0.1 µM.

Assay [7] addresses T1, Dual specificity tyrosine-phosphorylation-regulated kinase 2 (Homo sapiens). The following applies: at 1 µM.
Assay [8] has as its target Glycogen synthase kinase-3 alpha (Homo sapiens) (UniProt P49840). The following applies: at 0.1 µM.
Assay [9] shares this target. The following applies: at 1 µM.
The target of assay [10] is Glycogen synthase kinase-3 beta (Homo sapiens) (UniProt P49841). The following applies: at 0.1 µM.
For assay [11] the target is unchanged. The following applies: at 1 µM.
Assay [12] has as its target Homeodomain-interacting protein kinase 1 (Homo sapiens) (UniProt Q86Z02). The following applies: at 0.1 µM.
Assay [13] has the same target. The following applies: at 1 µM.
In assay [14] the target is T2, Homeodomain-interacting protein kinase 4 (Homo sapiens) (UniProt Q8NE63).
T2 sequence (whole entry): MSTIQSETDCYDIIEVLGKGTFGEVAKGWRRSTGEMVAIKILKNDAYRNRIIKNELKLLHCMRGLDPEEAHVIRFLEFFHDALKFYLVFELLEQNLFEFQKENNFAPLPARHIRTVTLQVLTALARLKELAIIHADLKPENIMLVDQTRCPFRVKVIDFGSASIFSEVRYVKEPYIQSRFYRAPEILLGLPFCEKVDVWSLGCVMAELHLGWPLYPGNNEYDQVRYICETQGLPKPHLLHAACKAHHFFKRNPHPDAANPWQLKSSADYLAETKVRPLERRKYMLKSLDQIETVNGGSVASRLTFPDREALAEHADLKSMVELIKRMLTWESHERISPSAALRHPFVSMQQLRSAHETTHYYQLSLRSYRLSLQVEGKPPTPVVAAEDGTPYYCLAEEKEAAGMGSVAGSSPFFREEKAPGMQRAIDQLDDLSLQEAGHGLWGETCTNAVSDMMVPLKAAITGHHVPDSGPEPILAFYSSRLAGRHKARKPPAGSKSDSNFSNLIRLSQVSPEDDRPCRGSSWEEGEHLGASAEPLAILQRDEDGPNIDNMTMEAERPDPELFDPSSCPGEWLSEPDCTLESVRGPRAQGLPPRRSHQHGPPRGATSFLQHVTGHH
The following applies: at 0.1 µM.

Assay [15] has as its target T2, Homeodomain-interacting protein kinase 4 (Homo sapiens). The following applies: at 1 µM.
The target of assay [16] is Mitogen-activated protein kinase 9 (Homo sapiens) (UniProt P45984). The following applies: at 0.1 µM.
Assay [17] has the same target. The following applies: at 1 µM.
Assay [18] addresses Mitogen-activated protein kinase 1 (Homo sapiens) (UniProt P28482). The following applies: at 0.1 µM.
For assay [19] the target is unchanged. The following applies: at 1 µM.
Assay [20] deals with Mitogen-activated protein kinase 3 (Homo sapiens) (UniProt P27361). The following applies: at 0.1 µM.
Mitogen-activated protein kinase 3 (Homo sapiens), sequence (P27361 whole entry): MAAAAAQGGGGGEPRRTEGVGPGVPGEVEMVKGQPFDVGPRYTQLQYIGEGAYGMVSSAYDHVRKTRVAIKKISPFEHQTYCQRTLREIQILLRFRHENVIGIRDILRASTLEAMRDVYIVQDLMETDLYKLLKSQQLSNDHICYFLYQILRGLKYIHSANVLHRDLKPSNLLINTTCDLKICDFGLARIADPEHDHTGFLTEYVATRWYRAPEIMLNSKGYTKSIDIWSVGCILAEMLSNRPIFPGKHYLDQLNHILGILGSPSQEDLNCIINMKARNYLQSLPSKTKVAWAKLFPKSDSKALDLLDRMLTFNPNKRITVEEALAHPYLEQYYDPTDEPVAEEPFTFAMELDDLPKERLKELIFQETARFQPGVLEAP

Dual specificity tyrosine-phosphorylation-regulated kinase 1B (Homo sapiens), sequence (Q9Y463 whole entry, looked up): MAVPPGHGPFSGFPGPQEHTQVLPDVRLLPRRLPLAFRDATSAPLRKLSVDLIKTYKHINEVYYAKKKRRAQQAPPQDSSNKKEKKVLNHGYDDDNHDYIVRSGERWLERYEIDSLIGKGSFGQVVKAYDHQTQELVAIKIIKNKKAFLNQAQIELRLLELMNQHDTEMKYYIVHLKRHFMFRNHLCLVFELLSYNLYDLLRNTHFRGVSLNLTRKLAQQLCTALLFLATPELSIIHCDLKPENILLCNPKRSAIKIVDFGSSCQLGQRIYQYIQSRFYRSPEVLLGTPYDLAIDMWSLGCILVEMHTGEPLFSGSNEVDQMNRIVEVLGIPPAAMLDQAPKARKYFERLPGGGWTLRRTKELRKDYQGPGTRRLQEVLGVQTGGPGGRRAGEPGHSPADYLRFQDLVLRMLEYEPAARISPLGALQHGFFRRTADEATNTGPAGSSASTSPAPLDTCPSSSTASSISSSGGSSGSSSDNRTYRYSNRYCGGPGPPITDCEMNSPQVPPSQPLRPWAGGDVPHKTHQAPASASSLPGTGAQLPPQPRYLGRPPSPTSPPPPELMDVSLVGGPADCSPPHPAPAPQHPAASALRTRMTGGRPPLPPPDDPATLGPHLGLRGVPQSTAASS
Mitogen-activated protein kinase 1 (Homo sapiens), sequence (P28482 whole entry): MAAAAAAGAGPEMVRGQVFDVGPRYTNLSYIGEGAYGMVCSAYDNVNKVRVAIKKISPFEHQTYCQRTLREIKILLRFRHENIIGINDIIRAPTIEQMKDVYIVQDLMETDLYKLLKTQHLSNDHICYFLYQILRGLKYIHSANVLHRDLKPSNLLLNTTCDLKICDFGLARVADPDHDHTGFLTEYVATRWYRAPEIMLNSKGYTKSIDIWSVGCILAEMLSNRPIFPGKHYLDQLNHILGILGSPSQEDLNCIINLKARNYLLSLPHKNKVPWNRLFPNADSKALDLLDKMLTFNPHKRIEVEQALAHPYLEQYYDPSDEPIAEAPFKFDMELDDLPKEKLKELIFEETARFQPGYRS
Dual specificity protein kinase CLK3 (Homo sapiens), sequence (P49761 whole entry, looked up): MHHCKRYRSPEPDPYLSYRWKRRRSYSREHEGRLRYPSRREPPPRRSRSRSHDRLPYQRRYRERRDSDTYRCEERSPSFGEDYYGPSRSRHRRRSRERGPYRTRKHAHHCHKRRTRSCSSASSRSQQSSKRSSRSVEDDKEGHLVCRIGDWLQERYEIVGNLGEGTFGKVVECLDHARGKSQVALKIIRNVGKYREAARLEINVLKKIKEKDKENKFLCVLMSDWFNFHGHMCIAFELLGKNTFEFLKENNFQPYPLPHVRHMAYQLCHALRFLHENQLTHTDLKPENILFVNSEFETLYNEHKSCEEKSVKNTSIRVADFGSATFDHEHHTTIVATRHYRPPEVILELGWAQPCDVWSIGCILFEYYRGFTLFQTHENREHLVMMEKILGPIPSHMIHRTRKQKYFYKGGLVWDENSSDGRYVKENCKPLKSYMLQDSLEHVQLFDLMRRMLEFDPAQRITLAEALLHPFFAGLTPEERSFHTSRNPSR
Mitogen-activated protein kinase 9 (Homo sapiens), sequence (P45984 whole entry, looked up): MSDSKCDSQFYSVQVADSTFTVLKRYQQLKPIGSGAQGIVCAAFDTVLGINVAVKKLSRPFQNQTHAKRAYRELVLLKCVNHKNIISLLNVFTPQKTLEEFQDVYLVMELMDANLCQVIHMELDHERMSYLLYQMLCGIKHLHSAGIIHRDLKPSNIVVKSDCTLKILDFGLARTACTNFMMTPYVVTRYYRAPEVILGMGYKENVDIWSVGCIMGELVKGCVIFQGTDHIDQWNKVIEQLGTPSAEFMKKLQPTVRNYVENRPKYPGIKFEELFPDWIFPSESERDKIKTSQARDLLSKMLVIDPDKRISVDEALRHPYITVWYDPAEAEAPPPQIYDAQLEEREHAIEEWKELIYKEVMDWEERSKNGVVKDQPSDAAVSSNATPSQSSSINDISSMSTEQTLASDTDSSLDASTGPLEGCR
Homeodomain-interacting protein kinase 1 (Homo sapiens), sequence (Q86Z02 whole entry, looked up): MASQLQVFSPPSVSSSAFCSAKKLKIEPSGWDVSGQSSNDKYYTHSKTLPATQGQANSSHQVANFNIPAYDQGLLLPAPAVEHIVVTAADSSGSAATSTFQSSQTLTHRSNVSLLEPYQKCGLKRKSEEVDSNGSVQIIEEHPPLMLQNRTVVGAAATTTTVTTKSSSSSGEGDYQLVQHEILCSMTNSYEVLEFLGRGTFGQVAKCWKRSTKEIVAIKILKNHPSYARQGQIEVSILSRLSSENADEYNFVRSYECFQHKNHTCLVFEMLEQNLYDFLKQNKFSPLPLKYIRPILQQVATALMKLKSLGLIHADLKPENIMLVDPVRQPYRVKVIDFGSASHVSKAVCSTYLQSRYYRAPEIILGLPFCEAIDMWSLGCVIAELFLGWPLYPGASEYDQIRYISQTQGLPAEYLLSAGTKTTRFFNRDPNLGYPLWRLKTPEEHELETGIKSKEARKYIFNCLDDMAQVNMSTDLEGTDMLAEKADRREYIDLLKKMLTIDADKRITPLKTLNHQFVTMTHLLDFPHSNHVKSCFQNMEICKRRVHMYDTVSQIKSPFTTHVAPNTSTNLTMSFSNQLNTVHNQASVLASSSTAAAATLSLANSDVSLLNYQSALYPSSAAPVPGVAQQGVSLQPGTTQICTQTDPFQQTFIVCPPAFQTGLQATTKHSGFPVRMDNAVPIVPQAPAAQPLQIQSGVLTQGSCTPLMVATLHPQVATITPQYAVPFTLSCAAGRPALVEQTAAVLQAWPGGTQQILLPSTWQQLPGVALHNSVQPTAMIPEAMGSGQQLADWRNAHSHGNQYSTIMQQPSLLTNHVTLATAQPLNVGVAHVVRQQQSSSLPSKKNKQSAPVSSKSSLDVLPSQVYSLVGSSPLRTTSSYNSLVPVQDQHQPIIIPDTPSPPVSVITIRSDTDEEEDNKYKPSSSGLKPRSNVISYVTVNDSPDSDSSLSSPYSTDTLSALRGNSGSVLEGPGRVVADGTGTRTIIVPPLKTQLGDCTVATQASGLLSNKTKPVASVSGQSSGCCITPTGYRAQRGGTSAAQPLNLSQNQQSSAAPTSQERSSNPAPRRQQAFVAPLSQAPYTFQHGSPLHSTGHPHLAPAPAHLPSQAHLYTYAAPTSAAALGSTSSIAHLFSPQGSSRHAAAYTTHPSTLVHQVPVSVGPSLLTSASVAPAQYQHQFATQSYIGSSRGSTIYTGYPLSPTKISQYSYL
Glycogen synthase kinase-3 alpha (Homo sapiens), sequence (P49840 2-483 limits assumed): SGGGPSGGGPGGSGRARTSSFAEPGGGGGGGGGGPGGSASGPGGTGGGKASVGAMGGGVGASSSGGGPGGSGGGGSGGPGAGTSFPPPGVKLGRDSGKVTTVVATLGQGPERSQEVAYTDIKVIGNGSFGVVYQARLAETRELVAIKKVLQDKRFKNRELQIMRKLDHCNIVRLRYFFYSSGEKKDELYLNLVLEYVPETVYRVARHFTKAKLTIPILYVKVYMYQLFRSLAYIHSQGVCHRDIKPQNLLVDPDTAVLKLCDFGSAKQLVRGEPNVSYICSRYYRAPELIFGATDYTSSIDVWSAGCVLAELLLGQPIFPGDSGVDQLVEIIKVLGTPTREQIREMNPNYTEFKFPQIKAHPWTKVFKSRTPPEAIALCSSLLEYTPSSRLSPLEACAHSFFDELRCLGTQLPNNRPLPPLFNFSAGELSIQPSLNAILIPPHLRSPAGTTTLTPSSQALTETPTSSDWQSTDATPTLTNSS
Glycogen synthase kinase-3 beta (Homo sapiens), sequence (P49841 whole entry, looked up): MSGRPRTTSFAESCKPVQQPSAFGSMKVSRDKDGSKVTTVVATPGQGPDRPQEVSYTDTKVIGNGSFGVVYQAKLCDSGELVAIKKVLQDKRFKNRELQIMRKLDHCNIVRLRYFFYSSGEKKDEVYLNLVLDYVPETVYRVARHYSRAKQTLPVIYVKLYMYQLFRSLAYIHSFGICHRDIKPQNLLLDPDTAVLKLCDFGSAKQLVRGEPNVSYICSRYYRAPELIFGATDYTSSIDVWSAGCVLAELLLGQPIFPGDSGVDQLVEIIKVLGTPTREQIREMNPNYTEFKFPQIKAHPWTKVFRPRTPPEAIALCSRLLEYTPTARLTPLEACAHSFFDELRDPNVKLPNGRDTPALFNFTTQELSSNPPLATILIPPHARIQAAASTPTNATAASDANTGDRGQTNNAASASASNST

The term inhibition denotes the relative decrease from the control value, in per cent. With `NC(=O)c1sc(-n2cnc3ccc(C(F)(F)F)cc32)cc1OCc1ccccc1Br`, the inhibition in assay [1] is 4.85%; in assay [2] it was 2.74%; in assay [3], 8.54%; in [4] it was -0.4%; in assay [5], 2.27%; in [6] it was 2.93%. The inhibition was 4.03% in assay [7]; 1.26% in [8]; 7.48% in assay [9]; -0.61% in assay [10]; 3.8% in assay [11]; 0.1% in assay [12]. The inhibition came out at 2.51% in assay [13]; 1.27% in assay [14]; 4.18% in assay [15]; 3.06% in assay [16]; 5.5% in [17]; 2.67% in [18]. In addition, the results for the inhibition in assay [19] and in [20] were 4.49% and 3.25%, respectively.
Regarding `COc1cc2ncn(-c3cc(OCc4ccccc4C(F)(F)F)c(C(=O)N(C)C)s3)c2cc1OC`, the inhibition was 0.45% in [1]; 0.01% in assay [2]; 0.74% in [3]; 0.5% in assay [4]; 0.22% in assay [5]; -0.27% in [6]. For the same compound, the inhibition in assay [7] was 2.19%; in assay [8], 0.04%; in assay [9], 1.19%; in assay [10], 0.03%; in assay [11], 1.99%; in assay [12] it was -1.93%. The inhibition is -0.02% in assay [13]; -0.52% in assay [14]; 2.66% in assay [15]; 1.07% in assay [16]; 2.1% in assay [17]; -1.73% in [18]. For the same compound, the values for the inhibition in [19] and in assay [20] were 0.92% and -0.18%, respectively.
On to `COC(=O)Nc1nc2ccc(S(=O)(=O)c3ccc(NC(=O)Nc4cc(C(F)(F)F)ccc4F)cc3)cc2[nH]1`, for which the inhibition was 0.84% in assay [1]; 1.81% in assay [2]; 3.41% in assay [3]; 0.89% in assay [4]; 0.66% in assay [5]; 2.74% in assay [6]. Further, the inhibition was 3.12% in [7]; 2.8% in assay [8]; 7.37% in [9]; 0.8% in assay [10]; 7.61% in [11]; -0.95% in assay [12]. The inhibition in assay [13] was 0.3%; in assay [14], -0.96%; in assay [15], 1.06%; in assay [16], 3.14%; in assay [17] it was 3.4%; in [18], 1.4%. Also, the results for the inhibition in assay [19] and in assay [20] were 2.17% and 3%, respectively.
With `N#Cc1c(NC(=O)c2ccc(F)cc2)sc2c1CCCC2`, the inhibition is 0.61% in assay [1]; 0.28% in assay [2]; 3.62% in assay [3]; -0.66% in assay [4]; 1.05% in assay [5]; -0.13% in assay [6]. The inhibition is 0.26% in assay [7]; 0.69% in assay [8]; 2.28% in assay [9]; -0.51% in [10]; 3.45% in [11]; -1.95% in assay [12]. The inhibition was -1.66% in [13]; -1.19% in assay [14]; -0.61% in assay [15]; 2.17% in assay [16]; 2.49% in assay [17]; 0.39% in assay [18]. For the same compound, the values for the inhibition in assay [19] and in [20] were 1.25% and -1.04%, respectively.
As for `Cc1cccc(Nc2ncc(-c3ccccc3)o2)c1`, the inhibition in [1] stood at 0.79%; in assay [2], 1.29%; in [3], 4.26%; in [4], 0.51%; in assay [5] it was 2.16%; in assay [6], 3.21%. The inhibition in assay [7] is 5.94%; in assay [8] it was 4.32%; in [9], 12.3%; in assay [10], 3.23%; in assay [11] it was 12%; in assay [12], -1.62%. In addition, the inhibition in [13] came out at 9.25%; in assay [14], 1.22%; in assay [15], 8.11%; in assay [16], 5.28%; in assay [17], 7.95%; in [18], 3.91%. Besides, the inhibition was determined as 5.08% in assay [19] and 5.66% in [20].
As to `NS(=O)(=O)c1ccc(Nc2ncc(-c3ccccc3)o2)cc1`, the inhibition came to 6.65% in [1]; 6.93% in [2]; 16% in assay [3]; 5.92% in [4]; 12.5% in [5]; 2.13% in [6]. In addition, the inhibition in assay [7] was found to be 8.68%; in [8], 12.9%; in assay [9], 43.4%; in [10], 11.4%; in assay [11], 35.4%; in assay [12] it was 9.46%. The inhibition in assay [13] stood at 28.8%; in assay [14], 6.48%; in assay [15], 24.3%; in assay [16] it was 1.48%; in assay [17], 7.69%; in assay [18], 2.91%. For the same compound, the inhibition amounted to 3.4% in assay [19] and 2.41% in assay [20].
